We go through 21 sequences from PMC5892938, “SARNAclust: Semi-automatic detection of RNA protein binding motifs from immunoprecipitation data”.

In all, about 11,000 sequences were measured (“log2 fold change”: median about 0.00022, highest 2% from about 0.34 on). Some of the results follow.

For the assay, the target named is GST-SBP-SLBP (stem-loop binding protein) (Homo sapiens, UniProt Q14493 1-270). In words: targeted RNA Bind-n-Seq; RBNS binding buffer: 25 mM Tris pH 7.5, 150 mM KCl, 3 mM MgCl2, 0.1% Tween, 0.5 mg/mL BSA, 1 mM DTT; 27 nM protein, 750 pM RNA pool; temperature not stated; high values mean tight binding. The note with it: protein: recombinant; tags: N-terminal GST and SBP (pGEX6P1-SBP); structured_RNA. In outline:
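A designed RNA oligo pool, transcribed with T7, was present at 750 pM and incubated in RBNS binding buffer with 27 nM of GST-SBP-tagged protein that had been expressed in Rosetta(DE3) pLysS E. coli and purified with glutathione. After reverse transcription with a 10-nucleotide barcoded primer and PCR, the bound RNA was sequenced as 200-cycle paired-end reads on a MiSeq. Each sequence's binding signal is the DEseq binary-logarithm fold change in read counts, computed after joining reads with FLASH, aligning with HISAT2 and collapsing by barcode.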
“GGUCACGUCUCAAUCAACUCUCACGAGGGGGGGAAAACCCCUUUACCCUCUUACUCAACAGCUCGCAGUCAAG”: the binding signal amounted to 0.346 ± 0.439 log2 fold change.

Consider “GGUCACGUCUCAAUCAACUCUCACGAGGGGGGGAAAACCCCUUUACCCUCAACUUCAACAGCUCGCAGUCAAG”, for which the binding signal was 0.363 ± 0.418 log2 fold change.

In the case of “GGUCACGUCUCAAUCAACUCUUACGAGGGGGGGAAAACCCCUUUACCCUCUUCUUCAACAGCUCGCAGUCAAG”, the binding signal was found to be 0.477 ± 0.42 log2 fold change.

On to “GGUCACGUCUCAAUCAACUCAAACGAGGGGGGGAAAACCCCUUUACCCUCAACUUCAACAGCUCGCAGUCAAG”, for which the binding signal was 0.35 ± 0.421 log2 fold change.

In the case of “GGUCACGUCUCAAUCAACUCUUACGAGGGGGGGAAAACCCCUUUACCCUCACACUCAACAGCUCGCAGUCAAG”, the binding signal turned out to be 0.321 ± 0.386 log2 fold change.

As to “GGUCACGUCUCAAUCAACUCAAACGAGGGGGGGAAAACCCCUUUACCCUCAUUCUCAACAGCUCGCAGUCAAG”, the binding signal was 0.326 ± 0.393 log2 fold change.

With “GGUCACGUCUCAAUCAACUCUAACGAGGGGGGGAAAACCCCUUUACCCUCAACUUCAACAGCUCGCAGUCAAG”, the binding signal came out at 0.426 ± 0.419 log2 fold change.

For “GGUCACGUCUCAAUCAACUCUAACGAGGGGGGGAAAACCCCUUUACCCUCUAUAUCAACAGCUCGCAGUCAAG”, the binding signal stood at 0.308 ± 0.434 log2 fold change.

With “GGUCACGUCUCAAUCAACUCCUUCGAGGGGGGGAAAACCCCUUUACCCUCUUCAUCAACAGCUCGCAGUCAAG”, the binding signal was found to be 0.429 ± 0.434 log2 fold change.

For “GGUCACGUCUCAAUCAACUCCUUCGAGGGGGGGAAAACCCCUUUACCCUCUUAAUCAACAGCUCGCAGUCAAG”, the binding signal is 0.305 ± 0.422 log2 fold change.

“GGUCACGUCUCAAUCAACUCAACGGAGGGGGGGAAAACCCCUUUACCCUCAACAUCAACAGCUCGCAGUCAAG”: the binding signal is 0.308 ± 0.444 log2 fold change.

With “GGUCACGUCUCAAUCAACUCUUCGGAGGGGGGGAAAACCCCUUUACCCUCAAUCUCAACAGCUCGCAGUCAAG”, the binding signal came to 0.453 ± 0.428 log2 fold change.

“GGUCACGUCUCAAUCAACUCCUUCGAGGGGGGGAAAACCCCUUUACCCUCACCUUCAACAGCUCGCAGUCAAG”: the binding signal was 0.36 ± 0.426 log2 fold change.

With “GGUCACGUCUCAAUCAACUCUUUCGAGGGGGGGAAAACCCCUUUACCCUCAUAAUCAACAGCUCGCAGUCAAG”, the binding signal is 0.336 ± 0.429 log2 fold change.

On to “GGUCACGUCUCAAUCAACUCUUUCGAGGGGGGGAAAACCCCUUUACCCUCAUACUCAACAGCUCGCAGUCAAG”, for which the binding signal turned out to be 0.524 ± 0.429 log2 fold change.

Regarding “GGUCACGUCUCAAUCAACUCCUUCGAGGGGGGGAAAACCCCUUUACCCUCACAAUCAACAGCUCGCAGUCAAG”, the binding signal was determined as 0.304 ± 0.425 log2 fold change.

Regarding “GGUCACGUCUCAAUCAACUCAAUCGAGGGGGGGAAAACCCCUUUACCCUCACCUUCAACAGCUCGCAGUCAAG”, the binding signal came to 0.499 ± 0.434 log2 fold change.

For the sequence “GGUCACGUCUCAAUCAACUCAACUCCCAGGGAAAGCCCUGGUAUACUCAACAGCUCGCAGUCAAG”, the binding signal turned out to be 0.301 ± 0.289 log2 fold change.

Turning to “GGUCACGUCUCAAUCAACUCAAUUUCCAGGGAAAGCCCUGGUAUACUCAACAGCUCGCAGUCAAG”, the binding signal amounted to 0.343 ± 0.255 log2 fold change.

As to “GGUCACGUCUCAAUCAACUCAACUUCCAGGGAAAACCCUGGUAUACUCAACAGCUCGCAGUCAAG”, the binding signal turned out to be 0.373 ± 0.293 log2 fold change.

Turning to “GGUCACGUCUCAAUCAACUCUACUUCCAGGGAAACCCCUGGUAUACUCAACAGCUCGCAGUCAAG”, the binding signal stood at 0.362 ± 0.285 log2 fold change.
